# KLF5 inhibitor – suppresses KLF5 promoter-driven expression | DLD-1 KLF5 promoter-luciferase reporter, luminescence | inhibition, % at 5 µM | hit rate 0.23% among 290,000 | AID 1700;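 active means inhibition above a per-plate limit of that plate's mean compound inhibition plus 3 SD, cut at about 60% in these data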;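 further: 0% = DMSO wells and 100% = LY294002 at 200 µM; higher means less KLF5 promoter-driven luciferase light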
# BaF3 parental – parental Ba/F3 viability inhibition as JAK2V617F counter-screen | CellTiter-Glo ATP luminescence | inhibition, % at 5.6 µM | hit rate 1.1% among 220,000 | AID 1486;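 active means inhibition above a per-campaign cutoff, the mean inhibition of all tested compounds plus 3 SD, cut at about 27% in these data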;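 further: 0% = DMSO wells and 100% = JAK Inhibitor I control wells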
# aSyn 5UTR inh – MLPCN primary screen, SNCA 5' untranslated region | alpha-synuclein 5'UTR reporter, inhibitor activity | inhibition, % (tested at 7.5 µM) | hit rate 0.82% among 300,000 | AID 1813; in the data active means inhibition above about 60%;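 further: H4 neuroglioblastoma cells stably carrying SNCA 5'UTR luciferase fusion; 0% = DMSO wells and 100% = positive control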
# IEC-6 tox – IEC-6 cytotoxicity, counter-screen for KLF5 inhibitors; luminescence viability; inhibition, % at 5 µM; hit rate 0.78% among 290,000; AID 1825;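 further: 0% = plate median of test compound wells and 100% = cytotoxic reference compound wells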
# Ba/F3 V617F tox – reduce viability of Ba/F3 cells dependent on JAK2V617F; hit rate 1.1% among 220,000; Ba/F3 EpoR-JAK2V617F viability, ATP luminescence; AID 1446; inhibition, % at 5.6 µM;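 active means inhibition above the campaign mean plus 3 SD over all tested compounds, cut at about 24% in these data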;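 further: cytokine-independent growth of Ba/F3 cells driven by EpoR plus mutant JAK2; 0% = DMSO-treated cells and 100% = JAK inhibitor I control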
# APP transl inh – APP translation inhibition; AID 1285; hit rate 0.82% among 190,000; inhibition, % at 2 µM; SH-SY5Y APP 5'UTR-luciferase reporter, luminescence;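 active means inhibition above a set limit, derived from the sample mean plus 3 SD, cut at about 45% in these data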
# IEC-6 tox confirm – IEC-6 cytotoxicity, confirmation assay; shares compounds with IEC-6 tox; IEC-6 rat intestinal epithelial viability, luminescence; inhibition, % at 5 µM; hit rate 63% among 1,900;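 further: 0% = vehicle and 100% = reference cytotoxic drug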
# Numbers without * were called inactive; nt = not tested or not shown. Only some compounds are listed: those with a hit (about 2.1% of all), similar ones and a draw of the others. Unless noted, no stated cut-off is given here; in the data, active means inhibition above about 22%; inactive means the rest.
SMILES,KLF5 inhibitor,BaF3 parental,aSyn 5UTR inh,IEC-6 tox,Ba/F3 V617F tox,APP transl inh,IEC-6 tox confirm
COc1cccc(N=Nc2ccc(O)c3ncccc23)c1,27,nt,44,30*,nt,nt,11
CCOC(=O)N1CCN(C(=O)c2ccc(Oc3ccc([N+](=O)[O-])cc3)cc2)CC1,-4,-2,4,2,-5,-61,nt
CCOC(=O)c1c(C)[nH]c(C)c1S(=O)(=O)NC(CC)CN1CCOCC1 (configuration not stated),-25,nt,13,-5,nt,nt,nt
CCNc1nc(NC(C)(C)C)nc(N2CCCC2)n1,-35,2,4,0,-2,-6,nt
Cc1ccc(Cl)cc1NC(=S)N/N=C/c1cccc2ccccc12,45,76*,38,79*,78*,nt,67*
CCOC(=O)c1c(O)c(O)c(C(=O)OCC)n1-c1ccccc1,-31,-3,13,-11,-3,nt,nt
Cc1cccc(N2CCN(C(=O)c3ccncc3)CC2)c1C,17,7,14,10,5,4,nt
CC(C)(C)C(=O)NC(=S)NNC(=O)c1ccc(-c2ccccc2)cc1,57,36*,67*,40*,37*,67*,47*
O=C(NCc1cccnc1)c1ccc(NC(=O)c2ccc(Br)cc2)cc1,-29,nt,17,89*,nt,nt,43*
O=C(Cc1cccs1)NCCS(=O)(=O)N1CCN(c2cccc(Cl)c2)CC1,nt,nt,18,nt,nt,nt,nt
CSCCC(NC(=O)c1ccc(Cl)cc1Cl)C(=O)NCc1ccncc1 (configuration not stated),nt,nt,-7,nt,nt,nt,nt
COc1ccc(OCc2cc(C(=O)NC3CCOC(C)(C)C3)no2)c2ccccc12 (configuration not stated),-32,nt,-183,42*,nt,nt,1
CC(C)NC(=S)N/N=C/c1cc(Br)ccc1O,-14,3,-29,94*,-6,-10,1
O=C(CN(C(=O)c1csnn1)c1cccc2ccccc12)NCc1ccc(F)cc1,10,nt,15,3,nt,nt,nt
COc1cccc(C2=NN(C(=O)c3ccco3)C(c3ccco3)C2)c1 (configuration not stated),-17,nt,-32,-2,nt,nt,nt
Cc1[nH]nc(Nc2ccc(C(C)C)cc2)c1[N+](=O)[O-],-172,-2,-151,40*,-1,nt,23*
COc1ccc(-n2nnnc2SCC(=O)c2cccc(OC)c2)cc1,3,6,5,2,5,6,nt
COc1ccc(C2=NCN(c3ccc(C)cc3)C(=S)N2)cc1,-121,5,-138,6,-1,-54,nt
Cc1cccc(NC2=C/C(=N/S(=O)(=O)c3cccs3)c3ccccc3C2=O)c1,-10,3,nt,-3,3,-25,nt
O=C(NCc1ccccn1)Nc1cccc(F)c1,-29,nt,-16,-1,nt,nt,nt
CCc1cc(C(=O)N/N=C/c2ccc(OC)cc2)c2ccccc2n1,49,nt,-38,30*,nt,nt,17
CCn1c(C(=O)OC)cc2c1ccn2-c1ccc(F)cc1,-22,0,-157,4,-2,-80,nt
O=C(CCN1C(=O)/C(=C/c2ccccc2Cl)SC1=S)NNC(=O)c1cccnc1,6,1,-21,-2,3,nt,nt
Cc1cccc(CS(=O)(=O)c2ncc(Cl)c(C(=O)Nc3c(C)cccc3C)n2)c1,-12,nt,35,35*,nt,nt,11
Cc1ccc(C=Nc2ccccc2C(=O)Nc2ccccc2)cc1,-28,7,-77,0,0,19,nt
SMILES,KLF5 inhibitor,BaF3 parental,aSyn 5UTR inh,IEC-6 tox,Ba/F3 V617F tox,APP transl inh,IEC-6 tox confirm
Cc1ccc(Nc2nc(=O)c3cccnc3s2)c(Br)c1,15,48*,42,65*,51*,nt,42*
O/N=C/c1cccc[n+]1CCCCCC[n+]1ccccc1/C=N/O,-16,nt,-1,-3,nt,nt,nt
COc1cc2c(cc1OC)C(c1cccs1)N(C(=O)C(C)C)CC2 (configuration not stated),-1,6,-15,-1,-2,-15,nt
Cc1[nH]n(-c2ccc(Br)cc2)c(=O)c1/C=N/NC(=O)c1ccccc1,44,nt,47,65*,nt,nt,60*
Cc1cccc(NC(=O)CSc2nc3ccccc3nc2N2CCCCC2)c1,36,nt,53,43*,nt,nt,29*
C=CCn1c(C)cc(C(=O)Cn2ncc(Cl)c(Cl)c2=O)c1C,10,-2,16,48*,6,87*,21
COc1ccccc1CNC(=O)Cn1cc([N+](=O)[O-])ccc1=O,-11,nt,-6,-11,nt,nt,nt
CN(C)C(=O)COC(=O)c1ccccc1Nc1ccc(SC(F)F)cc1,-88,10,-19,45*,4,-19,37*
COc1ccccc1/C=C/C(=O)Nc1ccc2c(c1)OCCO2,-218,12,-145,25*,3,-134,19
CCc1cc2c(-c3ccccc3)cc(=O)oc2cc1OCC(=O)NCC1CCC(C(=O)O)CC1 (configuration not stated),-6,nt,24,-2,nt,nt,nt
CC1=CC(C)(C)N(S(=O)(=O)c2ccc(C)cc2)c2cc(C)ccc21,60,85*,52,92*,82*,96*,61*
CC(C)(C)c1ccc(C(=O)CCCSC2=C(C#N)C(c3ccco3)C3=C(CCCC3=O)N2)cc1 (configuration not stated),-6,10,nt,0,6,-25,nt
NS(=O)(=O)c1ccc(CNC(=O)c2cc(=O)c3cc(Cl)ccc3o2)cc1,-38,nt,10,101*,nt,nt,-14
C1=Nc2c(Nc3ccccc3)ncnc2Oc2ccccc21,-39,6,-12,53*,-4,-6,33*
Cc1cc(/C=N/NC(N)=S)c(O)c(/C=N/NC(N)=S)c1,-16,2,7,90*,-2,nt,13
CCC(C(=O)Nc1cc(Cl)c(OC)cc1OC)c1ccccc1 (configuration not stated),0,8,-7,3,1,0,nt
CN1CCN(c2ccccc2NC(=O)c2ccccc2F)CC1,-8,1,-10,-6,-3,nt,nt
CCOc1ccc(N/C(SCc2cccc([N+](=O)[O-])c2)=C(/C#N)C(N)=O)cc1,1,13,-21,-18,1,10,nt
Cc1c(O)ccc(C(=O)CN2CCN(Cc3ccc4c(c3)OCO4)CC2)c1O,7,-2,6,60*,6,-4,4
CC1(C)CC(NC(=O)c2cc(Cl)ccc2Cl)CC(C)(C)N1,9,nt,-6,1,nt,nt,nt
C(=C\c1nnc2c3ccccc3ncn12)/c1ccccc1,1,69*,53,60*,82*,72*,20
COc1cccc(C(=O)Nc2ccc(F)cc2F)c1,-65,10,-114,-2,4,-32,nt
CC(=O)c1ccc(Nc2c3c(nc4ccccc24)CCCC3)cc1,-10,-4,-195,25*,2,nt,20
COc1ccc(C2=NS(=O)(=O)N(C)C(C(=O)Nc3ccc(C(C)=O)cc3)=C2)cc1OC,-43,nt,29,8,nt,nt,nt
